# Bioassay records deposited in PubChem BioAssay by National Center for Advancing Translational Sciences (NCATS).
# A selection: hits, their analogues and other compounds. The true share with any hit is near 21%.
# Sm TGR block: blocks Schistosoma mansoni thioredoxin glutathione reductase; actives 3% (n = 360,000); Q962Y6; Potency, µM (highest dose often 114 µM), most hits filed as inhibitors; purified TGR, DTNB reduction, TNB absorbance 405 nm; AID 485364; also: nearly all actives have a fitted effect of over 60% in size
#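 TGR 20 nM + NADPH 100 uM (dispensed conc.), cpd preinc 15 min RT; start with NADPH (500 uM addition) then DTNB (15 mM addition). Kinetic TNB absorbance, 405 nm filter. Four-parameter Hill fit across titration.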
# Cycloheximide cs: counter-screen hit for Shiga toxin inhibitors, cycloheximide; cell reporter, cycloheximide protein synthesis inhibition counterscreen; max response, %; actives 12% (n = 300,000); AID 2314; in the data active = max response mostly above about 13%, no sharp cut-off; inactive = mostly below about 14%; also: read at 38.3 µM for the half of the compounds with a filed dose
# Shiga inhibitor: inhibitors of Shiga toxin in Vero cells; Vero cells, Shiga toxin protein synthesis inhibition reporter; actives 9.2% (n = 290,000); inhibition, % at 38.7 µM; in the data active = inhibition mostly above about 28%, no sharp cut-off; inactive = mostly below about 43%
# NS1 function inh: inhibitors of influenza NS1 protein function; Potency, µM (doses to about 46.1 µM); actives 0.4% (n = 270,000); AID 2326; calls by dose curve; also: actives are rising curves; nearly all actives have a fitted effect of over 50% in size
#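 In this qHTS, NS1 from influenza A is expressed in budding yeast, where it slows growth. Cells are switched from glucose to 2% galactose medium (pH 6.0, -URA), treated with compound, and growth recovery is read at OD600.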
# Pf growth 96h: P. falciparum growth inhibition at 96 hour, primary screen for plastid delayed-death inhibitors. P. falciparum luciferase reporter growth, 96 h. actives 6.9% (n = 320,000). Potency, µM (doses to about 28.7 µM), hits mostly inhibitors
#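 Two-generation exposure (96 h) targets delayed-death phenotype. Reporter parasites carrying integrated firefly luciferase, in red cells at 2% hematocrit and 0.05% parasitemia final, kept at 37 C, 5% CO2; luminescence loss indicates inhibition.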
# Pf growth 48h: P. falciparum growth inhibition at 48 hours (one generation) | P. falciparum luciferase growth in erythrocytes, 48 h | Potency, µM (doses to about 28.7 µM), most hits filed as inhibitors | actives 5.9% (n = 310,000)
#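 A one-generation exposure of luciferase-tagged malaria parasites in RPMI 1640/Albumax erythrocyte culture, 37 C and 5% CO2. Inhibition is inferred from decreased luminescence after adding detection reagent.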
# Numbers stand for hits; n = inactive; u = inconclusive; x = not tested or not shown; [ ] = dose if it differs, or a comment. Unless noted, calls follow the shape of the dose curve; as a rule, active = well fitted curve in the direction sought with a large enough effect; inconclusive = small, poorly fitted or top-dose-only effect, or another doubt; inactive = no such curve, though single readings can be large; an effect the other way counts as inactive or inconclusive.
SMILES,Sm TGR block,Cycloheximide cs,Shiga inhibitor,NS1 function inh,Pf growth 96h,Pf growth 48h
COc1ccc(C/C(C)=N/NC(=S)Nc2ccccc2F)cc1,n,54,91,u,n,n
S=C(NCCc1c[nH]c2ccccc12)NC1CCCCC1,n,n,n,x,n,n
CCOc1ccc(NC(=O)Nc2cc(C)ccc2F)cc1,n,34.5,53.8,n,n,x
CC(C)C[C@H](NC(=O)c1nc[nH]c1C(=O)NC1CCN(C(=O)OC(C)(C)C)CC1)C(=O)OCc1ccccc1,n,n,n,u,11.7µM,u
CCC(C)(C)n1nnnc1C(c1ccccc1)N1CCN(Cc2ccccc2)CC1 (centres undefined),n,n,n,n,u,u
CC[C@H](C)[C@H](NC(=O)[C@H](Cc1ccc(O)cc1)NC(=O)[C@@H](NC(=O)[C@@H](N)CCCN=C(N)N)C(C)C)C(=O)N[C@@H](Cc1cnc[nH]1)C(=O)N1CCC[C@H]1C(=O)N[C@@H](Cc1ccccc1)C(=O)O,x,n,n,x,x,x
CCOC(=O)C1CCN(C(=O)CSc2n[nH]c(-c3ccccc3)n2)CC1,n,x,x,x,x,x
COc1cc(NC(=O)COC(=O)Cc2ccc(-c3ccccc3)cc2)cc(OC)c1,n,n,n,n,n,n
Cc1cccc(C)c1NC(=O)NCCc1c[nH]c2ccccc12,n,x,x,x,x,x
O=C(NC(Cc1ccccc1)c1ccc2c(c1)OCCCO2)c1ccccc1 (centres undefined),n,n,n,n,n,x
Nc1nc2ccc(C(=O)N3CCCCC3)cc2s1,n,n,n,n,4.1µM,n
O=C(Nc1ccc(O)cc1)c1cc2ccccc2c(=O)s1,n,56,113,n,n,n
N#CCCN1CCCc2cc(N=Nc3ccc(C(F)(F)F)cc3)ccc21,n,43,61,n,n,n
Cc1ccccc1NC(=S)NCc1ccc(Cl)cc1,n,n,n,n,n,n
CCOc1ccc(N2C(=O)CSC2=S)cc1,n,n,n,n,13.1µM,n
Cc1ccc(NC(=S)NCCc2c[nH]c3ccccc23)cc1,n,14.9,n,n,n,n
O=C(CC1OCC2CCCN2C1=O)Nc1ccc([N+](=O)[O-])cc1 (centres undefined),25µM,n,n,n,n,n
O=C(Cn1nnc2ccccc2c1=O)NCCc1ccc(F)cc1,n,n,n,n,n,n
CCOC(=O)C1CCCN(C(=O)c2ccc(CNS(=O)(=O)c3ccc(C)cc3)cc2)C1 (centres undefined),n,n,n,x,n,u
COC(=O)C1=C(C)NC(=O)/C1=C\c1ccc2c(c1)OCO2,35µM,34,n,n,u,u
Cc1ccc(C)c(NC(=O)CCOc2ccccc2)c1,n,n,n,n,u,n[0.00184 µM]
O=C(Nc1cc2c(cc1Br)OCCCO2)c1cccnc1,n,38,84,n,n,n
COc1ccccc1-c1nc(COc2ccc(Cl)cc2Cl)no1,n,52,91,n,n,n
Oc1c(/C=N/c2ccccn2)sc2ccccc12,u,40.1,61.4,n,u,n
Cc1ccc(C2Nc3cc(C)c(C)cc3-n3c(-c4ccccc4)c4c(=O)n(C)c(=O)n(C)c4c32)o1 (centres undefined),n,x,x,x,x,x
SMILES,Sm TGR block,Cycloheximide cs,Shiga inhibitor,NS1 function inh,Pf growth 96h,Pf growth 48h
COc1ccc(-n2c(/C=C/c3ccc4c(c3)OCO4)nc3ccccc3c2=O)cc1,n,n,n,n,9.28µM,u
COc1ccc(-n2nc(C(=O)NCC(=O)N3CCCC(C)C3)c3ccccc3c2=O)cc1 (centres undefined),n,18.0,n,n,n,u
O=C(O)CCc1ccc(-c2ccc(F)cc2)n1CCC(=O)O,14.1µM,n,n,n,x,n
COc1ccc2cc1Oc1ccc(cc1)CC1c3c(cc4c(c3Oc3cc5c(cc3OC)CCN(C)C5C2)OCO4)CCN1C (centres undefined),x,x,x,x,5.4µM,5.4µM
N#CCC(=O)Nc1ccc(C(=O)OCC(=O)Nc2cccc(C(F)(F)F)c2)cc1,n,n,n,x,n,n
CCOC(=O)C1CCCN(C(=O)c2ccc(S(=O)(=O)NCc3ccco3)cc2)C1 (centres undefined),25.1µM,x,x,x,11.7µM,u
Nc1ccc2oc(-c3cccc(Br)c3)nc2c1,n,43,n,n,n,n
CCc1ccccc1NC(=O)Nc1ccc2c(c1)N(CC)C(=O)c1ccccc1S2,n,x,x,x,x,x
O=C(NCCOc1ccccc1)c1ccccc1NC(=O)C1CCCO1 (centres undefined),n,41,n,x,n,n
Cc1cc(OCC(=O)NCCCN2CCOCC2)c2c(C)cc(=O)oc2c1,n,n,n,n,n,n
CCC(C)NCCOc1cc(C)cc(C)c1C (centres undefined),x,n,n,n,n,n
CCCN1CCN(C(=O)c2ccc3nc(CC)c(CC)nc3c2)CC1,n,n,n,n,n,n
Cc1noc(C)c1C(=O)Nc1ccccc1N1CCCC1,n,x,x,x,n,u
C/C(=N/NC(=O)c1ccoc1C)C12CC3CC(CC(C3)C1)C2,n,38.6,n,n,x,n
CCc1nc2ccc(C(=O)Nc3nnc(C)s3)cc2nc1CC,n,12,n,n,n,n
COCC(C)n1c(SCC(=O)N2CC(=O)Nc3ccccc32)nc2ccccc2c1=O (centres undefined),n,x,x,x,u,13µM
Cn1c(=O)c(/C=C/c2ccccc2)nc2ccccc21,n,34.2,73.5,n,n,n
CC(=O)OCC(NC(=O)C(CCCCNC(=O)OCc1ccccc1)NC(=O)OC(C)(C)C)C1OC(n2cc(F)c(=O)[nH]c2=O)C(OC(C)=O)C1OC(C)=O (centres undefined),x,n,n,x,x,x
O=C(Nc1ccc(C(=O)OCc2cc(=O)n3nc(C4CC4)sc3n2)cc1)c1ccccc1,n,x,x,x,x,x
Cc1nc(-c2ccc(S(=O)(=O)N3CCOCC3)cc2)cs1,n,n,n,n,u,n
OC(c1ccccc1)(c1ccc(Cl)cc1)C1CN2CCC1CC2 (centres undefined),n,n,n,n,8.3µM,u
c1ccc2c(CN3CCN(C4CCCCC4)CC3)c[nH]c2c1,n,n,n,n,11.7µM,6.57µM
CCCc1c(C)nn(-c2ncccc2[N+](=O)[O-])c1C,n,n,n,n,n,n
Cc1ccc(C(=O)Nc2cccc(-c3cnc4ccccc4n3)c2)cc1,n,n,n,n,n,n
CC(=O)c1ccc(/C=C/c2nc3ccccc3n2C)o1,3.55µM,38.2,60.8,n,n,n
Cn1c(=O)c(/C=C/c2ccc(F)cc2)nc2ccccc21,n,35.6,75.0,n,n,u
COc1ccc(OC)c(NC(=O)c2cccnc2)c1,n,n,x,n,u,n
COc1ccc(Cn2c(=O)[nH]c3cc(C(=O)N4CCN(Cc5ccccc5)CC4)ccc3c2=O)cc1,n,n,n,n,n,u
CCN1C(=O)[C@H]2[C@@H](c3ccccc3)N3C(=O)N(c4cccc(F)c4)C(=O)[C@@]3(CC(C)C)[C@H]2C1=O,n,n,n,n,n,n
O=C(Nc1ccccc1C(=O)O)c1ccc(NC(=O)C2CCCO2)cc1 (centres undefined),n,n,n,n,n,n
